Bioassay records: PubChem, National Center for Advancing Translational Sciences (NCATS)
TDP1 block = TDP1 (human) enzyme inhibition | Q9NUW8 | recombinant TDP1, AlphaScreen DNA substrate cleavage | Potency, µM (titrated, usually from 130 µM), hits mostly inhibitors | 0.28% of 350,000 active; also: nearly all actives have a fitted effect of over 40% in size
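E. coli-derived human Tdp1, 1 nM final. Cpd preinc 15 min RT; substrate 15 nM final, 5 min RT; AS bead mix 10 ug/ml final, 10 min RT. Signal loss = tyrosine-FITC cleavage. No-enzyme wells = max signal.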
POLK inh = blocks human DNA polymerase kappa activity; AID 588579; Potency, µM (top dose mostly 107 µM), most hits filed as inhibitors; Q9UBT6; 0.53% of 400,000 active; purified Pol kappa, fluorescent DNA synthesis assay, 10 min
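Readout: fluorescence, taken kinetically at 0 and 10 min. Conditions: 10 nM Pol kappa, 15 min RT compound preincubation, 50 nM substrate final. Controls: enzyme-free buffer wells.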
Pol iota inh = inhibitors of human DNA polymerase iota | Potency, µM (doses to about 115 µM), actives largely listed as inhibitors | Pol iota fluorescent replication assay, 10 min | Q9UNA4 | 1% of 390,000 active
Target sequence (Q9UNA4 whole entry, looked up): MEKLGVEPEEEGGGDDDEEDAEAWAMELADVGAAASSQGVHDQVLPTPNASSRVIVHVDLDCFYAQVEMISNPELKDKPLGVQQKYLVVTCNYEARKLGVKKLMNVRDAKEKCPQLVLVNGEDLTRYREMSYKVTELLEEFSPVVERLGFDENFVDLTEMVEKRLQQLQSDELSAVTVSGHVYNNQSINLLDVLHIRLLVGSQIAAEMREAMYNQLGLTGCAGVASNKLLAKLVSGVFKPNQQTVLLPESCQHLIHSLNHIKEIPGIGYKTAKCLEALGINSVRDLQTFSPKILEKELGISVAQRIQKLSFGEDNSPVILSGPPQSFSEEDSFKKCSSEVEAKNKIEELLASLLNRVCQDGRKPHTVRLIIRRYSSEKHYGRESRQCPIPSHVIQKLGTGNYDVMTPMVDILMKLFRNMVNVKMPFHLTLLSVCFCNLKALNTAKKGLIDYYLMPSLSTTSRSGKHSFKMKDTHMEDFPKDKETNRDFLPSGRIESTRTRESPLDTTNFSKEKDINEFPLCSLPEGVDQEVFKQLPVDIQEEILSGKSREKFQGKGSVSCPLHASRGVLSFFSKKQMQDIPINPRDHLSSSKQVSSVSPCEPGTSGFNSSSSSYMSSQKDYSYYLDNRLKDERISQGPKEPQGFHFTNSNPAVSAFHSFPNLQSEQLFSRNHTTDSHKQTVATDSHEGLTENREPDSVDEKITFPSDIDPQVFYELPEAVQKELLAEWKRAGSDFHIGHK
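Fluorescent replication assay read twice, at 0 min and 10 min after adding 50 nM (final) substrate. Enzyme (10 nM) and compounds were first incubated 15 min at room temperature; enzyme-free buffer wells were negative controls.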
POLB inh = inhibitors of human DNA polymerase beta; P06746; Pol beta primer extension/strand displacement, fluorescence kinetic; Potency, µM (doses to about 114 µM), usual class: inhibitors; 1.3% of 340,000 active; AID 485314
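Values derive from four-parameter Hill fits of normalized kinetic data: reads at 0 and 10 min following addition of 50 nM substrate to 10 nM Pol beta preincubated 15 min with compound.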
POLH inh = inhibitors of human DNA polymerase eta; Q9Y253; recombinant Pol eta, fluorescent DNA replication assay; Potency, µM (titrated, usually from 114 µM), actives largely listed as inhibitors; 1.2% of 390,000 active
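Pol eta (10 nM) was preincubated with compounds for 15 min at room temperature, after which fluorescent replication substrate (50 nM final) was added to start the reaction. Fluorescence was read kinetically at 0 and 10 min.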
FEN1 inh = inhibitors of human flap endonuclease 1; Potency, µM (series often up to 114 µM), actives largely listed as inhibitors; AID 588795; P39748; Recombinant FEN1 flap cleavage, fluorescence, 15 min; 0.35% of 390,000 active; also: nearly all actives have a fitted effect of over 65% in size
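In this screen, 50 nM flap DNA substrate was added to 10 nM FEN1 pretreated with compound for 15 min at room temperature; cleavage was followed with reads at 0 and 15 min, and Hill fitting gave concentration–response parameters.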
Of the large screens only hits and unclear results are named; the others gave an inactive call. An excerpt weighted towards active compounds, which were near 2.4% of everything screened. Calls follow the shape of the dose curve; as a rule, active = well fitted curve in the direction sought with a large enough effect; inconclusive = small, poorly fitted or top-dose-only effect, or another doubt; inactive = no such curve, though single readings can be large; an effect the other way counts as inactive or inconclusive.

COc1cc(C=NNc2nc3c([nH]2)c(=O)n(C)c(=O)n3C)ccc1O	none (no result: TDP1 block, POLB inh)
O=S(=O)(NCc1ccccc1)c1ccc(Cl)c(S(=O)(=O)NCc2ccccc2)c1	none
CC(=O)Nc1ccc(S(=O)(=O)Nc2ncccn2)cc1	none
O=C(Nc1nc(-c2ccccn2)cs1)c1ccc([N+](=O)[O-])o1	Pol iota inh 22µM, POLB inh inconclusive, POLH inh 35µM
CCC(C)(C)NC(=O)C1CCC(CNS(=O)(=O)c2ccc3c(c2)CC(C)N3C(C)=O)CC1 (stereo unspecified)	none
CCC(=O)Nc1ccccc1C(=O)OCc1cc(=O)n2cc(C)sc2n1	none
CC1(C)C(=O)Nc2ccccc2N1C(=O)CSc1ncccn1	POLK inh inconclusive, Pol iota inh 45µM, POLB inh inconclusive, POLH inh inconclusive
Cc1ccccc1NC(=O)c1nc(S(=O)(=O)Cc2ccccc2F)ncc1Cl	none (no result: TDP1 block, POLB inh, POLH inh)
CCc1ccc(-n2c(=O)c3ccccc3n(Cc3ccccc3C#N)c2=O)cc1	none
CCOc1ccc(-c2c(C(=O)N/N=C(\C)c3cccnc3)nnn2-c2nonc2N)cc1	Pol iota inh inconclusive
O=C1c2cccc3cccc(c23)C(=O)C1(O)O	FEN1 inh 1µM (no result: TDP1 block, POLB inh)
CC(=O)Oc1cc2cccc(OC(C)=O)c(=O)c2c(OC(C)=O)c1OC(C)=O	POLK inh 1µM, Pol iota inh 1µM, POLB inh 0.18µM, POLH inh 10µM, FEN1 inh 1.1µM (no result: TDP1 block)
N=C1/C(=C\c2ccc(OC(=O)c3ccc(F)cc3)cc2)C(=O)N=C2SC(N3CCOCC3)=NN12	TDP1 block 56.2µM
C=CSc1sc(Cl)c(N(CC)CC)c1[N+](=O)[O-]	Pol iota inh inconclusive, POLB inh 20µM, POLH inh inconclusive
CC1(C)C(=O)Nc2ccccc2N1C(=O)COc1ccccc1C#N	POLK inh inconclusive, Pol iota inh 35µM, POLH inh inconclusive (no result: POLB inh)
CCCCC1=CC2=C(c3ccco3)C(=O)C(C)(OC(=O)c3cccs3)C(=O)C2=CO1 (stereo unspecified)	none (no result: POLK inh, Pol iota inh, POLB inh, POLH inh, FEN1 inh)
C#CCOCCOCCOCCNc1nc(N2CCN(C(=O)CCCCCCCCCCNC(=O)[C@H](CCCCN)n3cc(C[C@@H](C)CC)nn3)CC2)nc(N2CCN(C(=O)CCCCCCCCCCNC(=O)[C@@H]([C@H](C)O)n3cc(C)nn3)CC2)n1	POLH inh 79µM, FEN1 inh 32µM (no result: POLB inh)
COc1ccc(Cn2c(CNC(=O)c3ccc(N(C)C)cc3)nc3cccnc32)cc1	none
O=C(CCN1C(=O)/C(=C/C=C/c2ccccc2)SC1=S)Nc1nc2ccccc2s1	none
COc1ccc2c(c1)c(CC(=O)Nc1ccc(C(C)=O)cc1)c(C)n2C(=O)c1ccc(Cl)cc1	POLH inh inconclusive
NC(=O)c1ccc(N=C2C(=O)Nc3ccc([N+](=O)[O-])cc32)cc1	Pol iota inh inconclusive, POLB inh inconclusive, POLH inh 20µM, FEN1 inh inconclusive
CCOC(=O)N1CCN(C(=O)C2CCN(C(=O)c3ccccc3C)CC2)CC1	POLK inh inconclusive, Pol iota inh inconclusive, POLH inh 31.6µM, FEN1 inh inconclusive (no result: TDP1 block, POLB inh)
O=C(CCCn1c(=S)[nH]c2cc3c(cc2c1=O)OCO3)NCc1cccc(Cl)c1	POLK inh inconclusive, Pol iota inh 45µM, FEN1 inh inconclusive
Cc1ccc(-n2cccc2/C=C2\C(=N)N3N=C(C(C)C)SC3=NC2=O)cc1	POLB inh 28.2µM, FEN1 inh inconclusive
CCn1cnc2c(Nc3ccc(Cc4cccnc4)cc3)nc(C#N)nc21	none (no result: POLK inh, Pol iota inh, POLB inh, POLH inh, FEN1 inh)
CC(Sc1ccsc1[N+](=O)[O-])C(=O)NCc1ccco1 (stereo unspecified)	POLK inh inconclusive, Pol iota inh inconclusive, POLB inh 22µM, POLH inh 40µM
O=C(CSC(=S)N1CCCC1)c1cc(Br)cc(Br)c1O	POLK inh inconclusive, Pol iota inh inconclusive, POLB inh 50µM, POLH inh inconclusive
COc1ccc(NC(=O)c2cc(-c3ccc(C)o3)nc3ccccc23)c(OC)c1	none (no result: TDP1 block, POLB inh)
CCOc1c(Cl)cc(Cl)cc1CNCCSc1nnnn1C	none
CC1(C)Cc2c(sc(NC(=O)COc3cccc4ccccc34)c2C#N)C(C)(C)N1	Pol iota inh inconclusive, POLB inh 22µM, POLH inh inconclusive
CCOC(=O)C(C(C)=O)c1c(Br)c(O)c(O)c2c(C(=O)c3ccc(C)cc3)coc12 (stereo unspecified)	POLK inh 50µM, Pol iota inh 25µM
Cc1ccc(S(=O)(=O)CCC(=O)Nc2ccc(OC(F)(F)F)cc2)cc1	none
COc1cc(SC#N)ccc1N=Cc1c(C)[nH]n(-c2cccc3ccccc23)c1=O	Pol iota inh 13µM
CCS(=O)(=O)N1Cc2ccccc2CC1C(=O)Nc1nnc(SCc2ccc(C#N)cc2)s1 (stereo unspecified)	POLK inh inconclusive, Pol iota inh inconclusive, POLB inh 10µM, POLH inh inconclusive
COc1c2occc2c(OC)c2c(=O)cc(C)oc12	none
O=C(O)Cn1c(CCS(=O)(=O)c2ccc(Br)cc2)nc2ccccc21	POLB inh 14µM, POLH inh 20µM
c1ccc(-c2ccc(-c3ccncn3)cc2)cc1	none (no result: TDP1 block, POLB inh)
O=C(Nc1ccc(S(=O)(=O)Nc2nccs2)cc1)c1cc(-c2ccccc2Cl)nc2ccccc12	Pol iota inh inconclusive, POLB inh inconclusive, POLH inh 28.2µM
NS(=O)(=O)c1ccc(CNS(=O)(=O)c2cc(C(=O)O)ccc2Cl)cc1	Pol iota inh inconclusive, POLB inh inconclusive, POLH inh 20µM (no result: TDP1 block)
Nc1ccc(OC(=O)Nc2ccc(O)cc2)cc1	Pol iota inh 20µM
Cc1ccc(-c2cc(C(=O)Nc3ccc(S(=O)(=O)Nc4onc(C)c4C)cc3)c3ccccc3n2)cc1	POLB inh inconclusive, POLH inh 89.1µM
Cc1cccc(-n2nc3c(c2NC(=O)c2ccco2)CS(=O)C3)c1C (stereo unspecified)	none
CC12C=C(/C=C/C=C/c3ccco3)C(C)(C1)C(/C=C/c1ccco1)CC2=O (stereo unspecified)	TDP1 block 2µM (no result: POLK inh, Pol iota inh, POLB inh, POLH inh, FEN1 inh)
COc1cc(OC)c(C(=O)O/N=C(\N)c2ccccn2)cc1OC	none (no result: TDP1 block)
CC1CCN(C2=NN3C(=N)/C(=C\c4ccc(OC(=O)c5ccco5)cc4)C(=O)N=C3S2)CC1	POLK inh inconclusive, Pol iota inh inconclusive, POLH inh inconclusive, FEN1 inh inconclusive (no result: TDP1 block)
COc1ccccc1C=C1SC(=S)NC1=O	Pol iota inh inconclusive, POLH inh inconclusive (no result: TDP1 block, POLB inh)
CCN(CCN(C)Cl)/[N+]([O-])=N/Oc1ccc([N+](=O)[O-])cc1[N+](=O)[O-]	Pol iota inh inconclusive (no result: TDP1 block, POLB inh, POLH inh)
C=C1NN(Cc2ccccc2)C(=O)N1c1ccc(OCc2ccccc2)cc1	none (no result: TDP1 block, POLB inh, POLH inh)
Cc1ccccc1OCc1ccc(-c2nc(C#N)c(NCc3cccnc3)o2)o1	none
O=C(Cn1cc(S(=O)(=O)c2ccc(Cl)cc2)c(=O)c2ccccc21)Nc1ccc2c(c1)OCO2	none
Cc1ccccc1-c1cc(C(=O)N2CCCC2)c2ccccc2n1	POLK inh inconclusive, Pol iota inh 25µM, POLB inh inconclusive, POLH inh inconclusive
CCC1CCCCN1C(=O)Cn1nc([N+](=O)[O-])c(Cl)c1C (stereo unspecified)	POLK inh inconclusive, Pol iota inh 89µM, POLH inh 89µM
O=C(Nc1nc2c(F)cc(F)cc2s1)C1CC(=O)N(Cc2ccco2)C1 (stereo unspecified)	POLK inh inconclusive, Pol iota inh 28µM, POLB inh 28µM, POLH inh 50µM
Nc1ccc(C(=O)O)cc1[N+](=O)[O-]	none
